High-throughput results deposited in PubChem BioAssay by several laboratories.
In the library only some 2.9% were active in any assay of this set; here they are far more common.
B2AR ag = activates human beta-2 adrenergic receptor causing internalization; P07550; Am2.2-beta2AR cells, FAP receptor internalization, flow cytometry; response, % (concentration not given with the values); 340,000 compounds, 0.43% hits; AID 504454;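 active = response above a set limit, near 3 SD of response in nonfluorescent compounds, cut at about 42% in these data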
Target sequence (P07550 whole entry, looked up): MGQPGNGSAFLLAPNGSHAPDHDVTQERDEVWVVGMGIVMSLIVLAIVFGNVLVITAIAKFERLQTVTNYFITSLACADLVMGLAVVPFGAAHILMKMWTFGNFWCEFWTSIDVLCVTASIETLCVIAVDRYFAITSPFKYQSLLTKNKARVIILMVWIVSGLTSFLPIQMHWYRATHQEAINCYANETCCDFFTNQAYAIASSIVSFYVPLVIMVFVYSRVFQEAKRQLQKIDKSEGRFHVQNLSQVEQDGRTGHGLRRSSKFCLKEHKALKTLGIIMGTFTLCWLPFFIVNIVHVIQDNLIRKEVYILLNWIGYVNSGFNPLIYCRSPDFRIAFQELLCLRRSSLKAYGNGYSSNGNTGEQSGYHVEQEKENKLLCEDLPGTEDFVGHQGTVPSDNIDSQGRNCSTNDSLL
Granule exo inh = blocks lytic granule exocytosis. TALL-104 LAMP-1 surface exposure, flow cytometry; cells stimulated with thapsigargin and PMA. inhibition, % at 10 µM. 360,000 compounds, 0.66% hits;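 active = inhibition above about 55%, limit read from the data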
GRK2 inh = inhibitors of human GRK2 displacing RNA aptamer | P25098 | 330,000 compounds, 0.59% hits | bead flow cytometry, FAM-aptamer displacement from GRK2 | inhibition of aptamer binding, % at 10 µM;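 active = inhibition of aptamer binding above 40%, roughly 3 SD of noise, on plates passing a quality check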;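 also: median bead fluorescence of bound FAM aptamer so fluorescent compounds give negative values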
PP1 counter = PP1-alpha (human) inhibition in PP5 counter-screen. P62136. purified PP1alpha, OMFP fluorescence. inhibition, % at 6.7 µM. 320,000 compounds, 0.9% hits;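 active = inhibition above the mean inhibition of all tested compounds plus 3 SD, computed separately for each screening campaign, cut at about 15% in these data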
NadD block = blocks S. aureus nicotinate mononucleotide adenylyltransferase | purified NadD enzyme, colorimetric absorbance read-out | inhibition, % at 20 µM | 360,000 compounds, 0.78% hits | AID 602399; in the data active = inhibition above about 26%
GRK2 inh confirm = confirmation of human GRK2 inhibitors displacing RNA aptamer. 2,000 compounds, 4% hits. shares compounds with GRK2 inh. bead-bound GRK2, FAM-aptamer displacement, flow cytometry. aptamer displacement, % at 10 µM;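 active = aptamer displacement above 40%, near three times the noise of non-fluorescent compounds, on plates passing quality checks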;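 also: negative values mostly reflect intrinsic compound fluorescence rather than true enhancement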
Aptamer quench 1 = counter-screen for GRK2 aptamer inhibitors: fluorescent aptamer quenchers; fluorescence change (kMESF span), kMESF (no concentration beside the values); shares compounds with GRK2 inh; 110 tested, under 10 active; Fluorescent RNA aptamer beads, quenching, flow cytometry; stronger effect = higher value;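 active = compounds whose bead fluorescence drops by more than 37 kMESF across the dose range, marking them as dye quenchers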
Aptamer quench SP = aptamer fluorescence quenching in GRK2 counter-screen. shares compounds with GRK2 inh. Carboxyfluorescein RNA aptamer on beads, flow cytometry quenching; stronger effect = lower value. fluorescence response (% of DMSO), % at 10 µM. 2,000 tested, under 10 active;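 active = compounds that quench the bead-bound fluorescent RNA probe, cutting fluorescence to under half of the solvent control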;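 also: counterscreen run without GRK2 so only probe quenching by compound is measured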
GRK2 confirm 2 = human GRK2 inhibition confirmation, cherry pick 2; shares compounds with GRK2 inh; bead-bound GRK2, FAM-aptamer displacement, flow cytometry; inhibition of aptamer binding, % at 10 µM; 360 tested, under 10 active; AID 504782;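 active = inhibition of aptamer binding above 40%, about triple the noise seen with nonglowing compounds, on plates passing quality control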;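 also: negative values mostly come from compounds that fluoresce themselves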
FAM quench SP = quenches fluorescent RNA aptamer, GRK2 hit artifact | fluorescence response vs DMSO, % at 10 µM | 360 tested, under 10 active | carboxyfluorescein RNA aptamer beads, flow cytometry quenching; stronger effect = lower value | AID 588494 | shares compounds with GRK2 inh;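 active = response vs DMSO under 50%, meaning signal dropped by over half, treated as fluorescence quencher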;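 also: labelled aptamer on streptavidin beads without GRK2 as a quench counter-screen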
A number is an active result; n = inactive; x = no result given.

SMILES | B2AR ag | Granule exo inh | GRK2 inh | PP1 counter | NadD block | GRK2 inh confirm | Aptamer quench SP | others
Cc1ccc(-c2nc(CS(=O)(=O)CC(=O)N3CCc4ccccc4C3)c(C)o2)cc1 | n | n | n | n | n | x | x
Cc1ccc(NC(=O)c2noc3c2CCCCC3)cc1C | n | n | 100.0 | n | n | n | n
COc1ccc2nc(Nc3nc(CSc4nnnn4-c4ccccc4)cc(=O)[nH]3)nc(C)c2c1 | n | n | 46.0 | n | n | n | n
O=C(Nc1cccc(F)c1)c1cc(S(=O)(=O)N2CCOCC2)cs1 | n | n | n | n | n | x | x
Cc1cc(C)nc(/N=C2\NC(=O)CC(C(=O)O)N2CCc2c[nH]c3ccccc23)n1 (centres undefined) | n | n | 60.0 | n | n | n | n
CN1CCCC(CC2Oc3ccccc3Sc3ccccc32)C1 (centres undefined) | x | n | 44.0 | n | n | x | x | GRK2 confirm 2=n;FAM quench SP=n
N=C1SCC(=O)N1c1ncc(Cc2ccc(F)cc2)s1 | n | n | n | n | n | x | x
CCOCCCNC(=O)C(NC(=O)C1CCC(=O)N1)c1ccc(C)cc1 (centres undefined) | n | n | 45.0 | n | n | n | n
COc1cccc(Cn2c(=S)[nH]c3ccc(N4CCOCC4)cc3c2=O)c1 | n | n | 43 | n | n | n | n
COc1ccc(C(=O)c2ccc(Cl)cc2)cc1 | n | n | n | n | n | x | x
COc1ccc(C#Cc2cnc3c(c2)C(=O)N([C@@H](C)CO)C[C@@H](C)[C@@H](CN(C)CC2CCOCC2)O3)cc1 | x | n | x | x | n | x | x
CC(C)c1ccccc1NC(=O)COC(=O)C1(C)CC1(Cl)Cl (centres undefined) | n | n | n | n | n | x | x
Cc1ccc(S(=O)(=O)N2CCCC2C(=O)NCCc2ccccc2)cc1 (centres undefined) | n | n | n | n | n | x | x
Cc1cc(C)nc(NC(=O)/C=C/c2ccccc2Cl)n1 | n | n | n | n | n | x | x
CCCN(C(=O)c1ccc(N2CCCC2=O)cc1)c1c(N)n(Cc2ccccc2)c(=O)[nH]c1=O | n | n | n | n | n | n | n
C=C(C)C(=O)Nc1cccc(C2=NOC3(C2)C[C@@H](C(N)=O)N(C(=O)c2ccc(Cl)cc2)C3)c1 (some centres undefined) | x | x | 97 | n | x | 92 | n | Aptamer quench 1=n
N#C/C(=N\Nc1cccc(C(F)(F)F)c1)C(=O)c1csc(-c2cccnc2)n1 | n | n | n | n | n | x | x
Nc1nc2c(nc(N3CCCCC3)n2[C@@H]2O[C@H](CO)[C@@H](O)[C@H]2O)c(=O)[nH]1 | n | n | 93 | n | n | n | n
NC(=O)c1ccsc1NC(=O)CS(=O)(=O)c1ccc(F)cc1 | n | n | n | n | n | x | x | GRK2 confirm 2=n;FAM quench SP=n
CN(C)CCCn1c(SCC(=O)Nc2nc(-c3cccc(Br)c3)cs2)nc2ccccc2c1=O | n | n | n | n | n | x | x
CC(=O)Nc1ccc(C(=O)CN2C(=O)NC3(CCOc4ccccc43)C2=O)c(F)c1 (centres undefined) | n | n | n | n | n | x | x
COc1ccc(S(=O)(=O)N2CCCC(C(=O)NCc3ccccc3)C2)cc1 (centres undefined) | n | n | n | n | n | x | x
COc1ccc(NC(=O)C2=CC(c3ccc(C)cc3)=NS(=O)(=O)N2C)cc1 | n | n | 54.0 | n | n | n | n
COC(=O)c1ccc2c(=O)[nH]c(CSc3nc(C)cs3)nc2c1 | n | n | n | n | n | x | x
CCN(CC)CCNC(=O)CNC(=O)c1nn(-c2ccc(OC)cc2OC)c(=O)c2ccccc12 | n | n | n | n | n | n | n
SMILES | B2AR ag | Granule exo inh | GRK2 inh | PP1 counter | NadD block | GRK2 inh confirm | Aptamer quench SP | others
CC(C)CCN(C(=O)c1ccc(N2CCCC2=O)cc1)c1c(N)n(Cc2ccccc2)c(=O)[nH]c1=O | n | n | n | n | n | x | x
CN1CCN(c2nc(-c3ccncc3)nc3ccccc23)CC1 | n | n | n | n | n | x | x
Cc1ccc(C(=O)N/C(=C\c2cn(C)c3ccccc23)C(=O)NCCCN2CCOCC2)cc1 | n | n | n | n | n | x | x
COc1ccc(-c2cc(C)no2)cc1S(=O)(=O)N1CCOc2ccccc21 | n | n | n | n | n | x | x
CNS(=O)(=O)c1cccc(C(=O)OCC(=O)NC2CCCC2)c1 | n | n | n | n | n | x | x
CS(=O)(=O)c1ccc(NCCc2ccccn2)c([N+](=O)[O-])c1 | n | n | 60.0 | n | n | n | n
O=C(Nc1cccc(S(=O)(=O)N2CCCCCC2)c1)C1CC(=O)N(c2ccc3c(c2)OCCO3)C1 (centres undefined) | n | n | n | n | n | x | x
O=c1[nH]nc(Cc2ccc([N+](=O)[O-])cc2)c2ccccc12 | n | n | 86.0 | n | n | n | n
CS(=O)(=O)N(CC(=O)NC1CC2CCC1C2)c1ccc(Oc2ccccc2)cc1 (centres undefined) | n | n | n | n | n | x | x
Cn1c(=O)[nH]c(=O)c2c1nc(SCC(=O)O)n2CCOc1ccccc1 | n | n | n | n | n | n | n
CCOc1cc(C)c(S(=O)(=O)Nc2ccc(Cl)cn2)cc1C | n | n | 46 | n | n | x | x | GRK2 confirm 2=n;FAM quench SP=n
O=C(NCCCN1CCN(c2ccccc2F)CC1)Nc1ccc(F)cc1 | n | n | n | n | n | n | n
C[C@H](NC(=O)c1[nH]cnc1C(=O)Nc1cccc(Cl)c1)c1ccccc1 | n | n | n | n | n | n | n
O=C(Cn1cnc2ccccc2c1=O)c1ccc(OC(F)F)cc1 | n | n | n | n | n | x | x
CCOC(=O)c1c(-c2ccccc2)csc1NC(=O)CSc1nnc(C)s1 | n | n | n | n | n | x | x
COc1ccc(C2=NN(C(=O)CCC(=O)O)C(c3ccc([N+](=O)[O-])cc3)C2)cc1 (centres undefined) | n | n | n | x | n | x | x
CCOc1ccc(C(=O)CC(C(=O)O)N2CCN(Cc3ccccc3)CC2)cc1 (centres undefined) | n | n | n | n | n | x | x
N#CCC(C(=O)c1cccnc1)c1ccccc1 (centres undefined) | x | n | x | x | n | x | x
Cc1ccc(CNC(=O)C2CCC(=O)N(C3CCCC3)C2)c(F)c1F (centres undefined) | n | n | n | n | n | x | x
O=C(O)CC(NC(=O)C12CC3CC(CC(C3)C1)C2)c1ccc(F)cc1 (centres undefined) | n | n | 88.0 | n | n | n | n
C[C@@H]1CN([C@@H](C)CO)C(=O)c2cc(Br)cnc2O[C@H]1CN(C)Cc1cccc(C(=O)O)c1 | x | n | x | x | n | x | x
COc1ccc(NC(=O)Cc2ccc(Cl)c(Cl)c2)cn1 | n | n | n | n | n | x | x
